The source of these data is PubChem BioAssay (NCATS).

Inconclusive results are not listed. Entries that show only a call come without a potency. Activity calls are given as the source filed them. The call rests on the fitted dose curve; in most records, active means well fitted inhibition curve with a large enough effect; inconclusive means small, poorly fitted or top-dose-only effect; inactive means flat fitted curve, though single readings scatter.
Potency means the concentration at half of the fitted maximal effect.

A short description of the assay: P-glycoprotein substrates identified in KB-8-5-11 adenocarcinoma cell line, qHTS therapeutic library screen (AID 1346987). Further: nearly all actives have a fitted effect of over 65% in size. As to conditions: KB-8-5-11 (P-gp overexpressing) viability, CellTiter-Glo, 72 h; series mostly up to 44.5 µM. In outline:
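KB-8-5-11: colchicine-selected sub-line of KB-3-1 over-expressing P-gp; assay medium lacked colchicine. 72 h drug exposure at 37 degree C, CellTiter-Glo.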
In general terms: Quantitative high-throughput screening tests each substance at several concentrations.
As for `O=C1O[C@H]2[C@H](O)[C@@H]1OC(O)[C@H]2O` (some centres undefined), the Potency entry was “inactive”.
Consider `CC(/C=C/C(=O)NO)=C\[C@@H](C)C(=O)c1ccc(N(C)C)cc1`, for which the Potency was 0.58 µM (active).
As for `COc1ccc(C2(CNC(=O)c3ccc(NC(=O)c4ccco4)cc3)CCOCC2)cc1`, the Potency result is “inactive”.
In the case of `C=C1CC2[C@@]3(C)C=CC(=O)C(C)(C)C3=C(O)C(=O)[C@@]2(C)C2(C(=O)OC)C(=O)C(C)OC(=O)[C@@]12C` (some centres undefined), the Potency was 8.93 µM (active).
On to `CCCCCCCCCCCCCCCC(=O)OC[C@H](O)[C@H]1OC(=O)C(O)=C1O`, for which the Potency entry is “inactive”.
`O=C(O)CC(O)(CC(=O)O)C(=O)O`: the Potency entry was “inactive”.
As for `CC(=O)O[C@H]1[C@H](O)C[C@@]2(C)C(CC[C@]3(C)C2CC=C2C4CC(C)(C)CC[C@]4(C(=O)O)CC[C@]23C)C1(C)C` (some centres undefined), the Potency entry was “inactive”.
On to `C=C1CCC2C(C)(C(=O)O)CCCC2(C)C1CCC1=CCOC1=O` (centres undefined), for which the Potency result is “inactive”.
On to `CC(=O)[C@H]1CC[C@H]2[C@@H]3CC=C4C[C@@H](OS(=O)(=O)O)CC[C@]4(C)[C@H]3CC[C@]12C`, for which the Potency result is “inactive”.
With `CC(NCCCc1cccc(C(F)(F)F)c1)c1cccc2ccccc12` (centres undefined), the Potency entry was “inactive”.
With `C[C@@H]1C[C@H]2C3C[C@H](F)C4=CC(=O)C=CC4(C)[C@@]3(F)[C@@H](O)CC2(C)[C@@]1(O)C(=O)COC(=O)C(C)(C)C` (some centres undefined) the entry was “inactive”.
For `CC(C)n1c(=O)c(C(=O)NC2CC3CCC(C2)N3C[C@@H](O)CN(C)S(C)(=O)=O)cc2ccccc21` (some centres undefined), the Potency result was “inactive”.
Take `CC(CN(C)C)CN1c2ccccc2S(=O)(=O)c2ccccc21` (centres undefined): the Potency result is “inactive”.
Take `NS(=O)(=O)c1ccc(NC(=O)Nc2ccc(F)cc2)cc1`: the Potency result is “inactive”.
Regarding `CC(C)(C)NC(=O)[C@H]1CC[C@H]2[C@@H]3CC[C@H]4NC(=O)CC[C@]4(C)[C@H]3CC[C@]12C`, the Potency entry is “inactive”.
`O=P(O)(O)C(O)(Cc1cnc2ccccn12)P(=O)(O)O`: the Potency entry was “inactive”.
With `CCCNCCc1ccc(NS(=O)(=O)c2ccc(OC(F)(F)F)cc2)cc1` the entry was “inactive”; with `CO[C@@H]1[C@@H](O[C@@H]2O[C@H](C)[C@@H](O[C@H]3C[C@@](C)(O)[C@@H](OC(=O)CC(C)C)[C@H](C)O3)[C@H](N(C)C)[C@H]2O)[C@@H](CC=O)C[C@@H](C)[C@@H](O)/C=C/C=C/C[C@@H](C)OC(=O)C[C@H]1O`, “inactive”.
With `N#Cc1cc(C2=Nc3ccc(Br)cc3NC(=O)C2)ccn1`, the Potency result was “inactive”.
As to `CN(c1ccc(NC(=O)Nc2ccccc2)cc1)S(=O)(=O)c1cnn(-c2ccc(F)cc2)c1`, the Potency was 11.6 µM (active).
Take `CCN(CC)CCCS(=O)(=O)N[C@H](CCc1ccccc1)c1nc(Cc2ccc(Br)cc2)no1`: the Potency is 23.1 µM (active).
The same measure for `Nc1nc(OCc2cc(Br)cs2)c2[nH]cnc2n1`: “inactive”.
With `CC(C)CCCCC(=O)N[C@@H](CO)C(=O)N[C@@H](CC(C)C)C(=O)[C@@]1(CO)CO1` the entry was “inactive”.
On to `Nc1ncnc(Nc2ccc(Cl)cc2)n1`, for which the Potency entry was “inactive”.
Regarding `N#Cc1cc(-c2ccnc(Nc3ccc(N4CCOCC4)cc3)n2)ccc1OC1CCOCC1`, the Potency is 16.4 µM (active).
Turning to `Cc1cn(CCN2CCN(c3ccccc3-c3cc(C#N)cc(C(=O)NCCCN4CCCC4)c3)CC2)c2ccccc12`, the Potency was 18.4 µM (active).
The same measure for `CC(=O)Nc1nc(C)c(-c2nc(N3CCCC(O)C3)no2)s1` (centres undefined): 18.4 µM (active); for `Cc1ccccc1CN1CCn2c1nc1c(c2=O)CN(Cc2ccccc2)CC1`: “inactive”.
For the molecule `C=C[C@@]1(C)C=C2C(=O)C(O)=C3[C@](C)(C(=O)O)CC[C@@H]4C[C@]34[C@]2(O)C(=O)C1`, the Potency was 10.1 µM (active).
With `Oc1cccc(C2NC(=S)Nc3cccc(F)c32)c1` (centres undefined), the Potency is 23.1 µM (active).
For `CC(C)CCNc1ncccc1C(=O)N1CCN(Cc2ccccc2)CC1`, the Potency result was “inactive”.
Consider `COc1cc(-c2cn(C3CCc4c(F)cccc4N(CC(F)(F)F)C3=O)nn2)ccc1-n1cnc(C)c1` (centres undefined), for which the Potency result was “inactive”.
For the molecule `O=C(NCCN1CCN(c2cccc3ccc(O)cc23)CC1)c1ccc(F)cc1`, the Potency entry is “inactive”.
On to `O=c1[nH]cnc2c([C@@H]3N[C@H](CO)[C@@H](O)[C@H]3O)c[nH]c12`, for which the Potency result is “inactive”.
The same measure for `C=C1/C(=C/C=C2\CCC[C@]3(C)[C@@H]([C@@H](C)OCCC(O)(CC)CC)CC[C@@H]23)C[C@@H](O)C[C@@H]1O`: “inactive”; for `O=C(c1ccccc1)c1c(O)cc(O)cc1O[C@@H]1O[C@H](CO)[C@@H](O)[C@H](O)[C@H]1O`: “inactive”; for `CCO[C@H]1CN(C2CCC(O)(c3ccc4c(c3)OCO4)CC2)C[C@@H]1NC(=O)CNC(=O)c1cccc(C(F)(F)F)c1` (some centres undefined): “inactive”.
Consider `CCOC(=O)COc1ccc2c(C)c(CCN(CC)CC)c(=O)oc2c1`, for which the Potency entry is “inactive”.
The same measure for `C=C1/C(=C/C=C2\CCC[C@]3(C)[C@@H]([C@H](C)CC[C@@H](O)C(C)(C)O)CC[C@@H]23)C[C@@H](O)C[C@@H]1O`: “inactive”.
